Sfp PPTase inh: qHTS Assay for Inhibitors of Bacillus subtilis Sfp phosphopantetheinyl transferase (PPTase); 4'-phosphopantetheinyl transferase ffp (Bacillus subtilis), Q9F4F7; Biochemical Sfp PPTase activity, qHTS; Potency, µM, inactives show largest response in the series, negative = inhibition, hits mostly inhibitors; 3.5% of 310,000 active;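 further: the enzyme is Sfp with the accession as filed and its product quenches rhodamine fluorescence; 0% = enzyme reaction without inhibitor and -100% = no enzyme wells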
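Buffer: 50 mM Hepes-Na pH 7.6, 10 mM MgCl2, 0.01% Nonidet P-40, 0.01% BSA. Enzyme 15 nM, pre-exposed to compound 15 min; substrates then added and fluorescence change tracked over 30 min.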
VDR inh: Inhibitors of the vitamin D receptor (VDR): qHTS. Vitamin D3 receptor (Homo sapiens), P11473. VDR-SRC2-3 peptide fluorescence polarization, 2 h. Potency, µM, without a hit: max response, negative = inhibition, actives largely listed as inhibitors. 0.93% of 400,000 active. AID 504847, 2011
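Inhibition of the VDR/SRC2-3 peptide interaction is quantified by fluorescence polarization. Compounds (23 nl, pintool) incubate with the reagents for 2 hours at ambient room temperature.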
PLK1 PBD inh: qHTS for Inhibitors of PLK1-PDB (polo-like kinase 1 - polo-box domain): Primary Screen; 2.8% of 360,000 active; Serine/threonine-protein kinase PLK1 (Homo sapiens), P53350; Plk1 PBD binding of FITC phosphopeptide, fluorescence polarization; Potency, µM, for inactives: max response, negative = inhibition, usual class: inhibitors; further: series mostly up to about 57 µM; nearly all actives have a fitted effect of over 65% in size
12-LOX inh: Primary qHTS assay for inhibitors of human arachidonate 12S-lipoxygenase (ALOX12): Round 2; Potency, µM (titrated, usually from 108 µM), inactives show top-dose activity change, negative = inhibition, actives largely listed as inhibitors; 1.1% of 580,000 active; purified 12hLO, xylenol orange hydroperoxide absorbance; Polyunsaturated fatty acid lipoxygenase ALOX12 (Homo sapiens), P18054; AID 1671190, 2021
Target sequence (P18054 whole entry, looked up): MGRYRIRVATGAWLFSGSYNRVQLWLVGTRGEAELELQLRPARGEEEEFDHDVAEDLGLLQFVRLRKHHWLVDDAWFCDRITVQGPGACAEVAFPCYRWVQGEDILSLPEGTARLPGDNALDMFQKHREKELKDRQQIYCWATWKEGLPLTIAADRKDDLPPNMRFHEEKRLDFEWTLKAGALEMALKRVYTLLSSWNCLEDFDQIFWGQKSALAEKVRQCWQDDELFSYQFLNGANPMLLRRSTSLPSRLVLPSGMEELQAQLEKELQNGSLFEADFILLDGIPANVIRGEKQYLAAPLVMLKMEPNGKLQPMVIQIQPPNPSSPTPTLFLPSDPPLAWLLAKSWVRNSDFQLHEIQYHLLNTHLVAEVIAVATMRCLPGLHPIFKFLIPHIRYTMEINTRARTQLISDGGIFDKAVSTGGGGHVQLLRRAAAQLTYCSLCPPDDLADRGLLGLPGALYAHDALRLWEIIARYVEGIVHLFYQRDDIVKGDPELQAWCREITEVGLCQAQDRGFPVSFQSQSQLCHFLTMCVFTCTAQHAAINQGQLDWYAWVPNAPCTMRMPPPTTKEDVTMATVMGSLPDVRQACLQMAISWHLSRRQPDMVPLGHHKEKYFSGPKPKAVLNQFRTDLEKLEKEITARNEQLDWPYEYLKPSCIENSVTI
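Purified human 12hLO (150 nM final) in 25 mM Hepes, 0.01% Triton X-100, pH 7.0 was preincubated 15 min at room temperature with compound. Then 40 uM arachidonic acid was added, 30 min. Hydroperoxide was read by Fe-XO absorbance ratio 573/405 nm.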
An asterisk follows results filed as active; ? = inconclusive; . = no result given; ! = repeats disagree; [ ] = another dose, or the depositor's remark. An excerpt weighted towards active compounds, which were near 4.2% of everything screened. The call rests on the fitted dose curve; in most records, active means well fitted curve in the direction sought with a large enough effect; inconclusive means small, poorly fitted or top-dose-only effect, or another doubt; inactive means no such curve, though single readings can be large; an effect the other way counts as inactive or inconclusive. Unless noted, on the % scale 0 is the no-effect control and ±100 the full control effect; potency means the concentration at half of the fitted maximal effect.

SMILES	Sfp PPTase inh	VDR inh	PLK1 PBD inh	12-LOX inh
CC(C)CN1C(=O)c2cccn2CC1CNC(=O)C1(c2ccccc2)CC1 (stereo not given)	.	.	.	9%
Cc1ccc(C(Nc2ccccn2)c2ccc3cccnc3c2O)cc1 (stereo not given)	.	?	.	18µM*
N#C/C(=C\c1ccc(N2CCCCC2)o1)C(N)=O	-5%	-1%	88%	-21%
Nc1nnnn1CC(=O)N/N=C/c1ccccn1	35µM*	-7%	1%	198%
Clc1cccc(-n2ncc3c(N4CCCCC4)ncnc32)c1	.	6%	.	10%
OCCCNC(=S)Nc1ccc(Cl)cc1	.	.	.	50µM*
CC(C)c1ccccc1OCC(=O)NN1C(=O)c2ccccc2C1=O	0%	0%	-4%	2%
CCOc1cc(CNc2ccc3[nH]c(=O)[nH]c3c2)ccc1OCC(=O)NC(C)(C)C	?	3%	-8%	28%
NC(=O)C1CCN(C(=O)C23CC4CC(CC(C4)C2)C3)CC1	11%	-1%	-12%	0%[57.4 µM]
O=C(CSc1c2c(nc3cc(Cl)ccc13)CCCC2)N1CCN(c2ccccc2)CC1	.	-11%	.	-9%
O=S(=O)(Nc1nnc(C(F)(F)F)s1)c1ccc(Cl)cc1	18%	-30%	-18%	14%
Clc1ccc(CN2CC[C@H](c3nc4cc(Cl)ccc4o3)C2)cc1	.	.	.	22µM*
COc1cc(CNc2ccc3c(c2)CCC3)cc(OC)c1O	40µM*	-15%	?	1.1µM*
O=C(NCc1ccccc1)c1ccc(C(F)(F)F)cc1	.	.	.	-24%
Cc1ccc(OCCCCn2ccnc2)c([N+](=O)[O-])c1	56µM*	-15%	-15%	-8%
COCCOCC(O)CN1CCN(c2ccc(C)cc2)CC1 (stereo not given)	79µM*	-13%	-16%	?
Cn1c(=O)c2[nH]c(N=NNc3ccccc3F)nc2n(C)c1=O	25µM*	79µM*	-16%	?
NC(C(=O)O)C(O)c1ccc(O)c(O)c1 (stereo not given)	45µM*	?	.	.
COc1cc2c(c(OC)c1OC)C(c1ccccc1C)CC(=O)O2 (stereo not given)	?	?	-9%	?
Cc1ccc(C(=O)N2CCC3(CC2)C(=NC2CCCCC2)NC(=O)N3c2cc(F)cc(F)c2)cc1	.	.	.	2%[6.33 µM]
N=C1/C(=C\c2ccc(OC(=O)c3ccc(F)cc3)cc2)C(=O)N=C2SC(N3CCCC3)=NN12	-14%	?	?	20%
CC(=O)c1ccc(C(=O)O)s1	.	.	.	16µM*
Cc1ccc(OCCCOc2cccc3cccnc23)cc1C	89µM*	15%	4%	-15%
C=CCN1CCN(C(c2ccc(OC)c(OC)c2)c2nnnn2C(C)(C)C)CC1 (stereo not given)	79µM*	-14%	-4%	?
C(=N\Nc1nn2cnnc2c2ccccc12)/c1ccco1	50µM*	?	-4%	9%
SMILES	Sfp PPTase inh	VDR inh	PLK1 PBD inh	12-LOX inh
COc1cc(/C=N/N=C2/SCC(=O)N2c2ccc(O)cc2)ccc1O	7%	18µM*	3µM*	2%
CCn1c(SCc2ccc(Cl)cc2)nnc1-c1ccccc1	5%	-19%	27µM*	?
COCCNC(=S)Nc1cc(OC)c(OC)cc1C#N	79µM*	-12%	-11%	?
COc1ccc(/C(C#N)=C/c2cccnc2)cc1	13%	.	.	0%
CCn1c(CSc2n[nH]c(-c3ccc(C)cc3)n2)nc2cc(S(=O)(=O)N(C)C)ccc21	.	.	.	-11%
CCOc1ccc(CCN2C(=O)C(=O)N([C@@H](Cc3ccccc3)CN3CCC[C@H]3CN3C(=O)C(=O)NC[C@@H]3Cc3ccccc3)C[C@@H]2Cc2ccc(O)cc2)cc1	.	.	-15%	-14%
CCOc1cc(CNc2ccc(O)cc2)cc(Br)c1OCc1ccccc1F	18µM*	79µM*	-2%	.
COC(=O)Cc1nnc(SCC(=O)Nc2ccccc2)c2ccccc12	10%	79µM*	-1%	19%
COc1ccc(S(=O)(=O)N2CCN(CC(=O)N3CCc4ccccc4C3)CC2)cc1OC	.	-7%	7%	?
CCC(=O)NC(=S)Nc1cccc(NC(=O)c2ccccc2Cl)c1	-23%	-6%	27µM*	?
N#C/C(=C\c1ccc[nH]1)C(=O)N1CCCCC1	14%	1%	-9%	0%
CCOC(=O)CSc1ccc2nnc(-c3ccccc3)n2n1	16%	-4%	-2%	-17%
COc1ccccc1NS(=O)(=O)c1cccc(NC(=S)NCCN2CCOCC2)c1	20%	8%	24µM*	?
O=C(C[n+]1cc(-c2ccc(Cl)c(Cl)c2)n2c1CCC2)N1c2ccccc2Sc2ccccc21	45µM*	-3%	1%	?
C=CCCCCCCCCCCCC(O)CC(O)COC(C)=O (stereo not given) (tested in a mixture with another compound)	22%	1%	.	.
S=C(NCc1cccnc1)NCc1cccnc1	11%	-10%	0%	4%
Cc1ccc(S(=O)(=O)N2CCOCC2)cc1NC(=O)CSc1n[nH]c(N)n1	20%	-2%	-3%	-3%
CC(C)NC(=O)c1ccc(CSCc2ccccc2Cl)o1	8%	-14%	-8%	0%
CNC(=S)N/N=C/c1cn(CCOc2ccccc2OC)c2ccccc12	?	-19%	-4%	?
O=C(Cc1c[nH]c2ccccc12)N1CCC(c2nc(CCOCC3CCCC3)no2)C1 (stereo not given)	.	.	.	46%
Cc1ccc(Cc2c(-c3ccc(C#N)cc3)nc3ccc(Br)cn23)cc1	.	.	-4%	20µM*
Cc1ccc(C)c(S(=O)(=O)ON2C(=O)c3ccccc3C2=O)c1	18µM*	20µM*	2.7µM*	?
COc1ccc(CNC(=O)C2CCCN2CCc2ccccc2)cc1OC (stereo not given)	23%	-13%	2%	0%
Cc1cccc(C)c1-n1ccc(C=O)c1	.	.	.	51%
COc1ccc(C(=O)N2CCC3(CC2)NC(=O)N(c2cccc(Cl)c2)N3)cc1	.	.	.	1.8µM*
Cc1cc(/C=C2/C(=O)NN(c3ccccc3)C2=O)c(C)n1-c1cccc(O)c1	-19%	11%	-24%	-25%
COC(=O)Cn1c(=O)oc2ccc(C)cc21	8%	-11%	27µM*	0%
CCOC(=O)C1CCCN(C(=O)c2ccc3c(c2)sc2nc(-c4ccc(C)cc4C)cn23)C1 (stereo not given)	.	2%	.	-7%
COc1ccc(-c2ccccc2NC(=O)C2CCCN2C(=O)NC(C)C)cc1 (stereo not given)	.	.	.	19%

Assay outcomes as filed in PubChem BioAssay.
